# Experimental data published in PubChem BioAssay (EPA / NIEHS).
# Active and inactive are the calls of the source. How the source made its calls: active means hit-call score of the fitted dose curve at least 0.9, where 1 is the maximum; inactive means score below 0.9.
# Read-out: ABC Transporter (ABCC2), ABCC2 (gene 1244)
# Test: LTEA_HepaRG_ABCC2: Life Technologies and Expression Analysis (LTEA) Assay for ABC Transporter (ABCC2) using HepaRG (AID 2283464)
# Details: mRNA level, 48 h; actives raise or lower the signal
# Experimental: LTEA_HepaRG is a cell based, multiplexed-readout assay that uses HepaRG, a human liver cell line, with measurements taken at 48 hours after chemical dosing on a 96-well plate.LTEA_HepaRG_ABCC2 is one of 102 assay component(s) measured in the LTEA HepaRG cell culture assay. It is a marker of Steatosis/NR mediated transport.Data from the assay component LTEA_HepaRG_ABCC2 was analyzed into 1 endpoint. This assay endpoint, LTEA_HepaRG_ABCC2, was analyzed with bidirectional fitting relative to DMSO as the negative control and baseline of activity. Using a type of inducible reporter, measures of mRNA induction for gain or loss-of-signal activity can be used to understand regulation of transcription factor activity. To generalize the intended target to other relatable targets, this assay endpoint is annotated to the transporter intended target family, where the subfamily is ABC transporter.
# A total of 1060 chemcials from the ToxCast library were tested in eight-point concentration-response experiments. Cell culture and cytotoxicity assays were conducted at Thermo Fisher Scientific's Custom Services facility (Madison, WI). A single lot of human HepaRG cells (Thermo Fisher Scientific, Frederick, MD) was used for the cell culture experiments. 96-well format collagen type I coated plates of human HepaRG cells were prepared using established methods. Briefly, cryopreserved HepaRG cells were thawed, plated at a density of approximately 100,000 cells/well in HepaRG Thaw, Plate, and General Purpose media (HPRG770, Thermo Fisher Scientific), and incubated for 48 hours. 0.5% DMSO was selected as vehicle control to balance the requisite need of DMSO in HepaRG cultures to maintain differentiation (for example, baseline metabolism, proportions of hepatocytes vs. cholangiocytes), while enabling further hepatic receptor pathway activation (for example, PXR and CAR) in response to chemical exposure. 48 hours after plating, the culture medium was replaced with HepaRG Serum-Free Incudtion Media. Cells were exposed to each test chemical in duplicate and maintained in CO2 incubators for another 48 hours. Chemical plates were thawed to room temperature and 200x concentrations of treatment groups were prepared. 8-point conentration-reponse curves were made with the highest exposure at 100 uM, followed by half-log dilutions, all in 0.5% DMSO. Each test plate contained variouse controls, induction positive controls (1mM phenobarbital), cytotoxicity positive controls ([…] aflatoxin B1), vehicle controls (0.5% DMSO), and total lysis controls (0.5% DMSO). Cell morphology images were taken using an Essen IncuCyte FLR automated microscope, with six 96-well plates imaged in about 24 minutes. Images were captured and exported and JPEG files. Spent culture media was transfered to black-well plates for the LDH assay, and remaining media was sorted at -80 C for later use. Cells were treated with RLT buffer and frozen until shipped for gene expression analysis. Total RNA was isolated from the cell suspension in 75 uL of Buffer RLT (Qiagen, Germantown, MD 20874) by Quintiles/Expression Analysis (Durham, NC) using a custom isolation procedure. Total RNA from each plate well was transferred to a preamplification plate. Fluidigm's 96.96 Dynamic ArrayTM (Fluidigm, Amsterdam, the Netherlands) technology was used for gene expression analyses by quantitative reverse transcription polymerase chain reaction (qRT-PCR, performed by Quintiles/Expression Analysis, Durham, NC)89. Standard TaqManTM Assays (Applied Biosystems/ThermoFisher Scientific, Foster City, CA) were used to assess the expression of 93 genes selected based on their selectivity and sensitivity to important hepatic receptors known to be modulated by environmental chemicals; importance in human hepatocyte functionality; and hepatotoxicity. […]
SMILES,outcome,AC50
OC12N=C(c3ccccc3)SC1Cc1cc(Cl)ccc12 (stereo not given),inactive,
COc1cc(C(=O)NC2CCN(C)CC2)ccc1Nc1ncc2c(n1)N(C1CCCC1)CC(F)(F)C(=O)N2C,,21.5 µM (active)
CN(C)C(=O)C1(N2CCCCC2)CCN(CC[C@@]2(c3ccc(Cl)c(Cl)c3)CN(C(=O)c3ccccc3)CCO2)CC1,,23.7 µM (active)
Cc1cccc2ccccc12,inactive,
CC(=O)N1CCN(c2ccc(OC[C@H]3CO[C@](Cn4ccnc4)(c4ccc(Cl)cc4Cl)O3)cc2)CC1,,31.1 µM (active)
CCN(Cc1cccnc1)C(=O)c1cccc(Cl)c1[C@]1(C)C(=O)N(Cc2ccc(OC)cc2OC)c2ccc(Cl)cc21,inactive,
CCCC(=O)OCCC(C)C,inactive,
CCCCCCCCCC(=O)O,inactive,
CCCCOC(=O)c1ccc(O)cc1,inactive,
NCc1cccc(C2CCN(C(=O)c3ccc(C#Cc4ccccc4F)o3)CC2)c1,,90.6 µM (active)
Cc1ccc(C(C)C)cc1,inactive,
Cc1occc1C(=O)Nc1ccc(C(=O)N2CCC(F)(F)/C(=C\C(=O)N3CCC(N4CCCCC4)CC3)c3ccccc32)cc1,inactive,
O=C(Nc1ccc(Cl)cc1)Nc1ccc(Cl)c(Cl)c1,inactive,
OCCO,inactive,
O=C1CCC(C2CCCCC2)CC1,inactive,
c1ccc2n[nH]nc2c1,inactive,
CC(C)(c1cc(Br)c(O)c(Br)c1)c1cc(Br)c(O)c(Br)c1,inactive,
CCCCCCCCN(C)CCCCCCCC,inactive,
CCOC(=O)O[C@H](C)OC(=O)c1ccc2c(c1)cc(C(=O)NC1CCN(C(C)C)CC1)n2Cc1cc(-c2ccc(Cl)s2)on1,inactive,
Cc1cc2c(cc1C(F)(F)F)N(C(=O)Nc1ccc(Oc3cccnc3C)nc1)CC2,inactive,

SMILES,outcome,AC50
Cc1oc2c(NC(=O)c3c(Cl)cccc3Cl)cccc2c1C(C)(C)O,,33.8 µM (active)
Clc1ccccc1C(c1ccccc1)(c1ccccc1)n1ccnc1,inactive,
COc1ccc2cc(S(=O)(=O)N[C@H](CC(=O)N[C@H](Cc3ccc(CN4[C@H](C)CCC[C@@H]4C)cc3)C(=O)N(C)C(C)C)c3ccc4c(c3)OCO4)ccc2c1,,16.2 µM (active)
O=C(OCCCCCCOC(=O)c1ccccc1)c1ccccc1,inactive,
O=C(O)Cc1cc(I)c(Oc2ccc(O)c(I)c2)c(I)c1,inactive,
COCC(C)OCC(C)OCC(C)O (stereo not given),inactive,
CCCCCCCCOC(=O)c1cc(O)c(O)c(O)c1,inactive,
CC(C)(O)c1ccc(CNC(=O)c2cccnc2Oc2ccc3nonc3c2)cc1,,50 µM (active)
O=c1[nH]sc2ccccc12,inactive,
O=C1c2ccccc2C(=O)N1CCc1noc(-c2ccc(CN3CCCCCC3)s2)n1,inactive,
O=CCCCC=O,inactive,
O=C(O)Cn1c(=O)n(Cc2ccc(Br)cc2F)c(=O)c2ccc(Cl)cc21,inactive,
Cc1cc(F)ccc1-c1cc(N2CC[C@@H](O)[C@H]2CO)ncc1N(C)C(=O)C(C)(C)c1cc(C(F)(F)F)cc(C(F)(F)F)c1,,70.7 µM (active)
CC/C(=C(/CC)c1ccc(O)cc1)c1ccc(O)cc1,,78 µM (active)
CC[C@@H]1C[C@H](N(Cc2cc(C(F)(F)F)cc(C(F)(F)F)c2)C(C)=O)c2cc(C(F)(F)F)ccc2N1C(=O)OC(C)C,,0.737 µM (active)
COc1cccc([C@H](O)C2CCN(CCc3ccc(F)cc3)CC2)c1OC,inactive,
CN(C)c1ccc(C(=C2C=CC(=[N+](C)C)C=C2)c2ccc(N(C)C)cc2)cc1,,18.8 µM (active)
Oc1ccccc1,inactive,
CC1(C)NC(=O)N(c2ccc([N+](=O)[O-])c(C(F)(F)F)c2)C1=O,inactive,
CCN(CC)C(=O)c1cc(S(=O)(=O)Cc2ccccc2)c(N2CCC(c3ccccc3)CC2)cc1N(CC)CCN(C)C,,30.8 µM (active)
